PriA SSB inh: K. pneumoniae PriA-SSBct interaction inhibition. 430,000 tested, 0.6% active. inhibition, % at 33 µM. AlphaScreen SSBct-PriA binding, biotinylated peptide; in the data active means inhibition mostly above about 37%, no sharp cut-off; inactive means mostly below about 20%;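 further: plate controls were negative control peptide for no effect and reference peptide for full effect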
3CLpro inhibitor: SARS-CoV 3CLpro protease inhibition; recombinant SARS-CoV 3CLpro, quenched FRET peptide cleavage; inhibition, % at 6 µM; 290,000 tested, 0.14% active; in the data active means inhibition above about 12%
TcdB GH inh: blocks C. difficile toxin B glycohydrolase activity; AID 652162; 350,000 tested, 0.24% active; inhibition, % at 9.99 µM; TcdB glycohydrolase enzymatic assay, plate reader; in the data active means inhibition above about 10%
CCHF vOTU inh: CCHFV vOTU protease inhibition. Pep-AMC fluorescence. inhibition, % at 11.5 µM. 370,000 tested, 0.55% active. AID 651958; in the data active means inhibition above about 30%; further: 0% = vehicle wells with enzyme and 100% = no enzyme wells
VHR inh abs: blocks human VHR1 dual specificity phosphatase. inhibition, % at 13.3 µM. P51452. recombinant VHR phosphatase, pNPP absorbance. 290,000 tested, 0.52% active; in the data active means inhibition above about 50%
Vc quorum ag: quorum light induction in luxS cqsA deficient V. cholerae. activation, % at 18.7 µM. V. cholerae BH1578 lux reporter, luminescence, 6 h. 350,000 tested, 0.16% active; in the data active means activation mostly above about 9.7%, no sharp cut-off
* hit, by the source's call; i = inactive; x = no result shown. This is a sample that favours compounds with a hit; in the whole collection about 1.3% have one here.

SMILES	PriA SSB inh	3CLpro inhibitor	TcdB GH inh	CCHF vOTU inh	VHR inh abs	Vc quorum ag
CCC(C(=O)Nc1ccncc1)c1ccccc1 (stereo not drawn)	-3.5	-3.9	x	8.1	-11.2	-0.4
COc1ccc(N2CCN(c3oc(-c4ccccc4OC)nc3C#N)CC2)cc1	27.0	5.0	1.1	x	27.1	i
O=C(NCCn1ccnc1-c1ncccn1)Nc1cccs1	124.0*	x	x	x	x	x
COc1ccc(OC)c(Nc2nc(CC(=O)Nc3cccc(C)c3C)cs2)c1	24.0*	x	x	x	x	x
Cc1ccccc1-c1nc(C#N)c(N2CCCC(C)C2)o1 (stereo not drawn)	65.8*	x	x	x	x	x
Cc1ccc2[nH]c3c(=O)n(CCC(=O)NC4CC4)cnc3c2c1	-4.0	x	x	x	x	x
Cc1ccc(-c2c3c(nc4sc(C(N)=O)c(N)c24)CCCC3)o1	8.1	-6.4	0.7	6.7	30.1	-0.9
c1ccc(-c2ccc(-c3ccccn3)nn2)nc1	106.0*	-4.4	x	-3.9	21.9	x
O=C(/C=C/c1cccs1)Nc1ccccc1I	3.0	x	x	x	x	x
CCN(CC)CCN(C(=O)c1cc2ccccc2cc1OC)c1nc2ccc(OC)cc2s1	44.7*	-3.2	2.7	8.0	-2.4	-0.4
COc1ccc2nc(N=Cc3c(C)[nH]n(-c4ccc(C)cc4C)c3=O)sc2c1	47.8*	x	x	x	x	x
c1ccc2c(c1)CCN(CCCNc1nc3ccccc3n3cnnc13)C2	-9.3	-0.9	0.6	12.1	54.2*	0.0
COc1ccc(Br)cc1/C=N/n1c(C)nc2ccccc2c1=O	x	-0.2	1.0	6.0	58.2*	-1.5
CCOc1ccc(C=NN(C)c2ccccc2)cc1OC	39.1*	x	x	x	x	x
O=C(CCCc1c[nH]c2ccccc12)NCC1COc2ccccc2O1 (stereo not drawn)	14.6	1.8	-1.1	-11.6	51.9*	-0.2
Cc1ccc(-c2csc3nc[nH]c(=S)c23)cc1C	48.1*	3.2	x	-2.5	-3.8	-0.4
CC(=O)c1ccc(Nc2cnn(C34CC5CC(CC(CC(=O)O)(C5)C3)C4)c(=O)c2Cl)cc1	-2.0	-1.2	0.4	20.4	3.9	-0.3
Cc1ccccc1-c1nc(C#N)c(N2CCOCC2)o1	70.2*	x	x	x	x	x
Cc1noc(C(=O)NCc2ccccc2)c1Cl	104.2*	-2.0	1.5	-4.5	-6.0	-0.2
O=C(Nc1cccc(OC(F)F)c1)C1CN(C(=O)c2cnccn2)C1	-7.0	x	x	x	x	x
COc1ccccc1C1CCN(C(=O)c2ccccc2)CC1	-11.6	3.3	0.8	8.9	14.1	i
CCOc1cccc(CNc2nnnn2C)c1	3.4	3.7	1.0	1.0	5.2	6.1
Cc1cc(NCc2ccccc2)n2ncc(-c3ccccc3)c2n1	-24.7	-0.1	0.5	-3.2	54.7*	i
CC(=O)C(=NNc1ccc(Cl)cc1Cl)Sc1cccc2cccnc12	72.7*	x	x	x	x	x
COc1ccc(S(=O)(=O)CCC(=O)Nc2nnc(C3CCCCC3)o2)cc1	-7.0	x	x	x	x	x
SMILES	PriA SSB inh	3CLpro inhibitor	TcdB GH inh	CCHF vOTU inh	VHR inh abs	Vc quorum ag
COc1ccc(-c2csc3nc[nH]c(=O)c23)cc1OC	0.5	0.5	-0.6	-10.6	10.4	0.8
NCc1ccnc(-c2ccccn2)n1	125.5*	x	x	x	x	x
COc1ccc(C(=O)N2CCN=C2c2ccccc2)cc1OC	-15.1	1.9	x	-3.4	24.9	0.6
O=C(NCCCn1ccnc1)C(=O)NCC1OCCN1C(=O)c1ccc2c(c1)OCO2 (stereo not drawn)	71.0*	x	x	x	x	x
COc1ccc(OC)c(Nc2nc(CC(=O)NCc3cccnc3)cs2)c1	11.0	x	x	x	x	x
CN(C(=O)CSc1nc(-c2ccccc2)cn1N)C(c1ccccc1)c1ccccc1	50.0*	0.5	1.0	-13.2	6.5	i
CCOc1ccc(CC(=O)NCCn2ncc3c(=O)n(Cc4ccccc4F)cnc32)cc1	4.0	x	x	x	x	x
O=c1c2ccccc2nc(/C=C/c2ccc(F)cc2)n1-c1ccccn1	0.9	1.5	x	x	40.5	x
O=C(c1cnccn1)N1CC(C(=O)N2CCn3c2nc2ccccc23)C1	-11.0	x	x	x	x	x
O=C(Nc1cc2ccccc2cc1NC(=O)c1ccc(C(=O)c2ccccc2)cc1)c1ccc(C(=O)c2ccccc2)cc1	-12.0	x	x	x	x	x
COc1ccccc1Sc1nc(-c2ccccn2)ncc1OC	23.4	-1.3	4.7	-11.0	19.0	-0.1
CC(=NNc1ccc(S(=O)(=O)N2CCOCC2)cc1[N+](=O)[O-])C(C)C	46.3*	x	x	x	x	x
COC(=O)c1cc(NC(=O)CN(c2cccc(OC)c2)S(=O)(=O)c2ccccc2)ccc1Cl	-6.5	0.2	0.8	9.3	-13.3	-0.6
O=S(=O)(NCc1nnnn1-c1ccc(F)cc1)c1cccs1	4.0	x	x	x	x	x
Cc1ccc(N2CCN(S(=O)(=O)c3ccc(F)cc3)CC2)cc1C	-1.0	x	x	x	x	x
COc1cccc(CNC(=O)Cc2csc(Nc3cc(OC)ccc3OC)n2)c1	22.0*	x	x	x	x	x
O=C(Nc1ccccc1F)N(Cc1ccc(F)cc1)Cc1nc2ccccc2c(=O)[nH]1	3.6	-3.5	24.2*	-4.3	10.6	-0.4
COc1ccc(Cl)c2sc(N(CCCn3ccnc3)C(=O)c3cccc(F)c3)nc12	25.0	x	x	x	x	x
CN(C1CCCCC1)C(CNS(=O)(=O)c1ccccc1)c1ccccc1 (stereo not drawn)	0.7	0.1	-0.5	-5.6	52.7*	i
O=C(Nc1ccc(F)cc1)Nc1csc2ccccc12	0.2	0.9	1.0	-2.5	17.5	-0.4
CC(=O)c1c2c3c(cccc3n(C)c1=O)C(=O)c1ccccc1-2	3.1	-1.8	x	x	53.9*	x
O=S(=O)(/C=C/c1ccccc1)NCCn1ccc(-c2ccsc2)n1	0.0	x	x	x	x	x
O=C(Cn1cc(-c2ccc(F)cc2)cn1)N1CCC(S(=O)(=O)c2ccc(F)cc2)CC1	3.0	x	x	x	x	x
O=C(c1ccc(C(F)(F)F)cc1)N1CCC(=O)N(C(CO)Cc2ccccc2)CC1 (stereo not drawn)	-176.8	x	0.4	-3.4	x	i
O=C(Oc1c(CN2CCOCC2)cc(Cl)c2cccnc12)c1cccc([N+](=O)[O-])c1	105.0*	x	x	x	x	x
SMILES	PriA SSB inh	3CLpro inhibitor	TcdB GH inh	CCHF vOTU inh	VHR inh abs	Vc quorum ag
O=[N+]([O-])c1ccc(NC(=S)N2CCCC2)cc1	-7.8	-8.1	0.3	-5.4	50.7*	-0.4
Cc1ccccc1NC(=O)CCS(=O)(=O)c1ccc(Br)cc1	-0.5	0.3	-0.4	-12.4	-20.5	-1.0
N#Cc1nc(-c2ccco2)oc1N1CCN(c2ccccc2)CC1	38.4*	2.9	x	1.9	5.0	i
COc1cnc(-c2ccccn2)nc1N1CCOCC1	156.0*	x	x	x	x	x
COc1cccc2sc(N3CC(OC(=O)c4ccn(C)n4)C3)nc12	-6.0	x	x	x	x	x
COc1nccnc1NS(=O)(=O)c1ccc(NC(=S)NC(=O)c2ccccc2)cc1	-6.9	-1.4	x	3.7	51.9*	0.6
